Bioassay records as filed in PubChem.
Compounds with a hit are over-represented: about 4.1% of the library has one in this group of screens.
NSD2 HMT inh: inhibitors of human histone methyltransferase NSD2 | hit rate 0.54% among 310,000 | AID 743445 | inhibition, % at 12.5 µM | O96028 | NSD2 peptide methylation, AlphaScreen, 120 min; in the data active = inhibition above about 50%
ALR inh: blocks human ALR sulfhydryl oxidase activity; P55789; purified ALR, DTT oxidation, H2O2 HRP-luminol luminescence; inhibition, % (no concentration beside the values); hit rate 3.8% among 290,000; AID 485317;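 active = mean replicate inhibition above about 79%, with every replicate also reaching it, limit read from the data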
Target sequence (P55789 whole entry, looked up): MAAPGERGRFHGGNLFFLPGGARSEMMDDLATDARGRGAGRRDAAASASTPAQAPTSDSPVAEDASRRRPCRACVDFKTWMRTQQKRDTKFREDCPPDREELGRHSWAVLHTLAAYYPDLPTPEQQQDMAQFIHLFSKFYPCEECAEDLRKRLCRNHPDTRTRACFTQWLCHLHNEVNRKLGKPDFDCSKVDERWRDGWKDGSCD
CASP6 VEID inh: caspase-6 (human) enzyme inhibition. P55212. purified caspase-6, Z-VEID-R110 cleavage fluorescence. inhibition, % at 12.5 µM. hit rate 0.53% among 350,000. AID 686996;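 active = mean inhibition across replicates at least about 35%, with every replicate also reaching that limit, limit read from the data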;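 also: 0% = median of neutral control wells and 100% = no fluorescence left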
Target sequence (P55212 24-179 limits assumed): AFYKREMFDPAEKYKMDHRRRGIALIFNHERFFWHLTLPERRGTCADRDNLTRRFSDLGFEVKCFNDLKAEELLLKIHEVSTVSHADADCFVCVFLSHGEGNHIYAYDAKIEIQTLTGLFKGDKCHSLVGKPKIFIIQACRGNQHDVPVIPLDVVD
Target sequence (P55212 194-293 limits assumed): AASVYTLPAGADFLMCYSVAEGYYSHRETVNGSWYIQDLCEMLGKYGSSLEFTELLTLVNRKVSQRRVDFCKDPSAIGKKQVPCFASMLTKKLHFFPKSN
CFTR F508del cor: CFTR F508del correction in bronchial cells | hit rate 0.36% among 350,000 | activity (quench increase), % at 7.58 µM | CFBE cells, YFP halide quenching; stimulated with forskolin plus potentiator P3; % fluorescence drop versus neutral controls;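 active = mean added fluorescence quench of at least 8% versus neutral control, with both replicates also reaching 8%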;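 also: cells transiently co-express mutant CFTR-F508del with the halide-sensitive YFP; corrector assay measuring rescue of mutant channel to the surface after 24 h compound exposure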
PglD DTNB: blocks C. jejuni PglD acetyltransferase activity. purified PglD enzyme, DTNB colorimetric CoA detection. inhibition, % at 12.5 µM. hit rate 0.098% among 360,000. AID 602405; in the data active = inhibition above about 16%, passing the limit was not always enough
HIV Env fusion: inhibitors of HIV Env-mediated cell fusion; HeLa-JRFL Env/CEM21 cell fusion, luciferase; inhibition, % at 12.3 µM; AID 651610; hit rate 1.1% among 360,000;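 active = mean replicate inhibition score of at least 50 and every replicate individually at or above 50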;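 also: 0% = plate neutral controls and 100% = maraviroc near 300 nM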
Starred values were filed as active, the others as inactive; ? = inconclusive; / = not tested or not shown; [ ] = another dose, or the depositor's remark.

SMILES | NSD2 HMT inh | ALR inh | CASP6 VEID inh | CFTR F508del cor | PglD DTNB | HIV Env fusion
Cc1nnc(N2C(=O)C(O)=C(C(=O)c3ccco3)C2c2ccc(F)cc2)s1 (stereo unspecified) | / | 70.9 | 4.3 | 2.0 | -3.8 | -19.0
CCCCCCCCCCn1ccc(=N)cc1 | 12.1 | / | -0.5 | -19.9 | 1.6 | 77.5*
CC(=O)c1ccc(NC(=O)Nc2ccc([N+](=O)[O-])cc2)cc1 | -2.3 | -10.8 | -5.1 | -1.0 | / | 10.9
CN1c2ccc(Br)cc2[C@H]2[C@H](CCN2C(=O)C2CCCC2)[C@H]1CO | / | / | 0.1 | 0.4 | / | /
O=C(CN1CCN(c2ccccc2O)CC1)NCCCc1ccccc1 | -1.3 | 98.8* | 1.8 | -2.6 | / | -11.0
CCCN1[C@@H]2c3ccc(-c4cccc(C(=O)N(C)C)c4)c(=O)n3C[C@@H]2[C@@H](CO)[C@@H]1C(=O)NCCOC | / | / | 2.6 | 1.2 | -1.1 | /
COc1cc(OC)c(CNS(=O)(=O)c2ccc(Br)cc2)c(OC)c1 | / | / | 0.4 | -0.3 | / | -12.2[16.7 µM]
Cc1cc2cc3c(cc2nc1SCC(=O)O)CCC3 | / | 97.5* | -0.6 | 3.3 | / | 4.0
CCCCOc1ccc(-c2c(C#N)c(N)[nH]c(=S)c2C#N)cc1 | 4.8 | 87.9* | -1.3 | 0.1 | 0.1 | -6.4
O=C(Nc1ccc(F)cc1)N[C@H]1CC[C@@H](CC(=O)N2CCCCC2)O[C@H]1CO | / | / | 1.4 | -0.4 | 5.2 | -4.7[16.7 µM]
O=C(CN1CCN(c2ccc(F)cc2)CC1)N1CCOCC1 | -3.2 | 88.3* | / | / | 6.9 | /
COc1cc(/C=N/Nc2nc3ccccc3[nH]c2=O)ccc1O | -0.4 | 99.1* | 0.3 | 1.8 | -4.8 | -4.4
CO[C@@H]1CN(C)C(=O)c2cc(NC(=O)C3CCC3)ccc2OC[C@H](C)N(C)C[C@@H]1C | / | / | / | -4.4 | 1.3 | 12.2[16.7 µM]
C/C(=N\NC(=O)c1cc(-c2cccs2)nc2ccccc12)c1ccccn1 | 15.9 | -16.8 | 0.5 | 11.8* | -3.0 | -29.6
C=CCn1c(N)cc(=O)nc1SCC(=O)Nc1ccc2ccccc2c1 | -1.8 | 98.9* | / | / | 0.6 | /
CC(=O)N(C)C[C@@H]1Oc2cc(-c3ccc(F)cc3)ccc2S(=O)(=O)N([C@H](C)CO)C[C@@H]1C | / | / | 0.3 | 1.1 | -0.9 | -6.9[16.7 µM]
CCOc1ccccc1C(=O)NC(C(=O)OCC(=O)NNC(=O)c1cccs1)C(C)C (stereo unspecified) | 10.1 | / | -1.5 | 1.7 | 2.0 | -2.3
Cc1ccc(S(=O)(=O)N2CCN(C(=O)CNC(=O)c3ccc(Br)o3)CC2)cc1 | -3.2 | 0.0 | 2.4 | -0.6 | / | 64.3*
CCCCOc1ccc(C(=O)NC)cc1 | -2.9 | 2.2 | / | / | 0.6 | /
CCN(CC)c1ccc(NC(=O)CCS(=O)(=O)c2cccc3nsnc23)c(C)c1 | 8.8 | 98.9* | 5.0 | 1.1 | / | 9.6
CC1CN(C(=O)c2ccccc2Nc2ccc(SC(F)F)cc2)CC(C)O1 (stereo unspecified) | -1.7 | 98.5* | 4.7 | 1.7 | / | -12.5
C[C@H](CO)N1C[C@H](C)[C@@H](CN(C)C(=O)Nc2ccc(F)cc2)Oc2ccc(NC(=O)c3ccncc3)cc2C1=O | / | / | -0.4 | -1.0 | 7.1 | /
Cc1[nH]c2ccccc2c1/C=N/NC(=S)NC(C)C | 4.2 | 99.5* | -6.9 | -4.7 | / | -0.5
COC(=O)c1c(N2C(=O)Nc3ccccc3N2O)sc(C)c1C | 0.5 | 6.2 | 0.0 | -2.0 | 4.9 | 7.0
OC(COCc1ccccc1)CN1CCN(c2ccccc2)CC1 (stereo unspecified) | 8.3 | 82.2* | / | / | 4.8 | -29.4
SMILES | NSD2 HMT inh | ALR inh | CASP6 VEID inh | CFTR F508del cor | PglD DTNB | HIV Env fusion
CCCCN(C(=O)c1cc(S(=O)(=O)N2CCOCC2)ccc1Cl)c1c(N)n(CC(C)C)c(=O)[nH]c1=O | 1.6 | -0.5 | -2.4 | 3.0 | / | 59.0*
CCCC(=O)NC(c1cccs1)c1cc(Cl)c2cccnc2c1O (stereo unspecified) | / | -2.3 | -10.8 | 0.3 | / | 73.8*
Cc1ccc(C)c(NC(=O)CSc2sc3c(O)cc(=O)[nH]c3c2C#N)c1 | / | ? | 47.2* | 2.5 | 12.1 | 11.2
Cc1ccc(NC(=O)Nc2nnc(-c3ccccc3)o2)cc1 | -0.3 | -17.7 | 38.4* | / | / | -19.3
Cc1oc(-c2ccc(Cl)cc2)nc1CS(=O)CC(=O)NC1CCCCC1 (stereo unspecified) | -0.4 | 97.0* | / | -3.7 | -0.7 | 1.0
COc1ccccc1C#Cc1ccc2c(c1)O[C@@H](CN(C)C)[C@@H](C)CN([C@@H](C)CO)S2(=O)=O | / | / | 48.4* | -5.6 | 1.0 | -5.8[16.7 µM]
CCCNC(=O)N1C[C@@H](C)[C@@H](OC)CN(C)C(=O)c2cc(NC(=O)C3CCC3)ccc2OC[C@@H]1C | / | / | / | 0.5 | / | /
CN(C)c1ccc(C(=S)N2CCCCC2)cc1 | 2.5 | -2.6 | -0.3 | -1.7 | 0.7 | -4.6
